According to PubChem BioAssay (NCI):
About 83,000 compounds went through this panel and 20% of them were active in at least one assay; those are over-represented in the sample as a whole.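 Step 1: grow cells in 96-well plates. Step 2: add test compound at a single concentration. Step 3: incubate 48 h. Step 4: record percent growth.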 A number with no mark means an inactive call. The source made the active and inactive calls. The calls were made as follows: active = growth percent below 10; inactive = the rest.

system: MDA-MB-468 breast; experiment: NCI-60 one-dose screen, 48 h (100 = growth as untreated, 0 = no growth, -100 = all killed); conditions: 10 µM unless noted

Row | SMILES | growth
1 | COc1cc(CSc2nc3ccc(Cl)cc3c(=O)n2-c2ccccc2)cc(OC)c1OC | 57.4%
2 | C#Cc1cccc(Nc2ncnc3ccc(NC(=O)c4ccccc4)cc23)c1 | -28.5% (active)
3 | CCN(CC)CC(O)CNc1c2ccc([N+](=O)[O-])cc2nc2cc(OC)c(OC)cc12 (stereo not given) | -44.5% (active)
4 | N#Cc1ccc(O)c(C2=NCC(c3ccc(-c4ccccc4)cc3)O2)c1 (stereo not given) | 26.9%
5 | CCNc1nc(-c2ccc(Cl)c(OC)c2)c(-c2ccnc(NCCNS(=O)(=O)c3ccc(Cl)cc3)n2)s1 | -8.24% (active)
6 | COC(=O)C(Cc1ccccc1)n1cc(COc2nc(Cl)nc(Nc3ccc(Cl)cc3)n2)nn1 (stereo not given) | 69.1%
7 | CC(=O)Nc1ccc(C(=O)/C=C/c2ccc(N(C)C)cc2)cc1 | 95.6%
8 | COc1cc(/C=C/C(=O)Nc2cccnc2Nc2ccc(F)cc2)cc(OC)c1OC | 97.4%
9 | O=C(O)[C@@H](Cc1ccc2ccccc2c1)NC(=O)n1c2ccccc2c2ccccc21 | 11.9%
10 | NC(N)=Nc1ccc(Oc2cccc(NC(N)=Nc3ccc(I)cc3F)c2)cn1 | -8.03% (active)
